Results filed as inconclusive are left out. Calls of active or inactive are those of the source. Unless noted, calls come from the whole dose curve; as a rule, active = well fitted curve in the direction sought with a large enough effect; inconclusive = small, poorly fitted or top-dose-only effect, or another doubt; inactive = no such curve, though single readings can be large; an effect the other way counts as inactive or inconclusive.
Key:
[1] = Cell Viability - Jurkat (AID 426;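 active = dose-dependent loss of cell ATP signal giving a full or clear fitted curve, ranked by lower potency value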; note: potency is the fitted concentration of half-maximal effect); details: qHTS
Procedure, shortened: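 Cells of the human T-cell leukemia line Jurkat (E6-1) are seeded at 5000 per well, treated with compound across a concentration range for 40 hours at 37 °C, then lysed with CellTiter-Glo; luminescence reports ATP.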

[2] = Cell Viability - Hek293 (AID 427;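 active = compounds whose dose-response curve shows a full or clear partial loss of cell viability, called from curve shape rather than a numeric limit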;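 note: potency is the fitted concentration of half-maximal effect; cells exposed to compound for 40 hours at 37 °C before reading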); details: qHTS
Procedure, shortened: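 Luminescent ATP read-out (CellTiter-Glo, 20 min RT) after 40 hr compound exposure at 37 °C in complete medium. Signal normalized to DMSO (basal) and 100 uM tamoxifen (100% inhibition); concentration-response fitted with the standard Hill equation to give AC50.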

[3] = Cell Viability - HepG2 (AID 433; calls by dose curve;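 note: potency is the fitted concentration of half-maximal effect; potency for ATP loss meaning cytotoxicity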); details: qHTS
Procedure, shortened: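 In this qHTS format, a 40 h, 37 °C compound incubation of HepG2 cells in complete medium precedes a 20 min CellTiter-Glo step at room temperature. Tamoxifen and doxorubicin serve as positive controls; Hill-equation fits yield AC50.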

[4] = Cell Viability - MRC5 (AID 434; calls by dose curve;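 note: potency is the fitted concentration of half-maximal effect; potency reflects cytotoxicity seen as loss of intracellular ATP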); details: MRC5 lung fibroblast viability, qHTS
Procedure, shortened: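 ATP luminescence read-out (CellTiter-Glo, 20 min RT) after 40 hr, 37 °C compound exposure of 1500 MRC5 cells/well. Data normalized to DMSO (basal) and 100 uM tamoxifen (100% inhibition); AC50 from standard Hill equation.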

[5] = Cell Viability - SK-N-SH (AID 435; calls by dose curve;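 note: potency is the fitted concentration of half-maximal effect; compound exposure lasted 40 h at 37 °C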); details: SK-N-SH neuroblastoma cell viability qHTS
Procedure, shortened: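 Human neuroblastoma line, 40 h exposure at 37 °C, ATP quantified via luciferase luminescence; DMSO and 100 uM tamoxifen define 0 and 100% inhibition for AC50 fitting.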

[6] = Cell Viability - N2a (AID 540); details: N2a mouse neuroblastoma cell viability; at 92.2 µM (top of the series);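 note: plate controls were DMSO alone for no effect and tamoxifen control for full effect; nearly all actives have a fitted effect of over 45% in size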
Procedure, shortened: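 Cytotoxicity was scored as loss of cellular ATP in N2a cells, a mouse neuroblastoma line. Compounds are applied in a qHTS concentration series for 40 hr at 37 °C.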

[7] = Cell Viability - HUV-EC-C (AID 542); note: % is set by controls: 0 for no effect and ±100 for the full control effect; nearly all actives have a fitted effect of over 35% in size
Procedure, shortened: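 Cells were seeded at 1000 per well and incubated 5 hr at 37 °C before compound addition. After 40 hr at 37 °C, CellTiter-Glo reagent was added for 20 min and luminescence read. AC50 values came from Hill-equation modelling.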

[8] = Cell Viability - H-4-II-E (AID 543); note: % is set by controls: 0 for no effect and ±100 for the full control effect; nearly all actives have a fitted effect of over 35% in size
Procedure, shortened: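 Cells seeded at 1500 per well and rested 5 hr; compounds added; 40 hr incubation at 37 °C; CellTiter-Glo added, 20 min at room temperature; luminescence read. Hill-equation fits gave AC50.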

[9] = Cell Viability - Renal Proximal Tubule (AID 545); details: renal proximal tubule cells viability; at 91.7 µM (top of the series), primary cells of rat origin unless noted; note: nearly all actives have a fitted effect of over 40% in size
Procedure, shortened: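 In this qHTS format, normal rat kidney-derived proximal tubule cells in complete culture medium receive compound titrations, then sit 40 hours at 37 °C before luciferase-based ATP quantitation; potency is reported as AC50 from concentration-response curves.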

[10] = Cell Viability - Mesenchymal (AID 546);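 note: cells exposed to compound for 40 hours before reading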
Procedure, shortened: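 Human renal mesenchymal cells (glomerulus-derived), 1000 cells/well, 5 hr 37 °C pre-incubation; compound 40 hr, 37 °C; CellTiter-Glo, 20 min RT; luminescence; AC50 via Hill equation.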

[11] = Cellular Toxicity (caspase-3) HepG2 (AID 654);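 note: cells exposed to compound for 16 hours before reading; 0% = DMSO alone and 100% = caspase signal from 100 µM tamoxifen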
Procedure, shortened: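 Caspase 3/7 activation in HepG2 is measured as rising luminescence after a 16 hr treatment at 37 °C. Values are scaled between DMSO basal and 100 uM tamoxifen, and AC50 is fitted with the Hill equation.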

[12] = Cellular Toxicity (caspase-3) Jurkat (AID 655); details: Jurkat caspase-3 activation, luminescence, DMSO = 0%, tamoxifen = 100%; at 92.2 µM (top of the series);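 note: cells exposed to compound for 16 h at 37 °C before reading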
Procedure, shortened: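 qHTS in human Jurkat T-cell leukemia line: 16 hr compound treatment at 37 °C, caspase-3/7 activity measured by Caspase-Glo luminescence. AC50 derived from Hill equation.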

[13] = Cellular Toxicity (caspase-3) HUV-EC-C (AID 656)
Procedure, shortened: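 Concentration-dependent caspase 3/7 induction was assessed in HUV-EC-C cells exposed for 16 hours. Data scaled between DMSO and tamoxifen (100 uM) controls.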

[14] = Cellular Toxicity (caspase-3) SHSY5Y (AID 657);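 note: cells exposed to compound for 16 hours at 37 °C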
Procedure, shortened: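 Readout: caspase-cleaved peptide-aminoluciferin substrate driving luciferase light in SH-SY5Y neuroblastoma cells after 16 h treatment. Response normalized to DMSO and 10 uM staurosporine controls.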

[15] = Cellular Toxicity (caspase-3) BJ (AID 658)
Procedure, shortened: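 qHTS, BJ fibroblasts, 1000 cells/well; 5 hr preincubation, 16 hr compound, 37 °C; Caspase-Glo 3/7 reagent, 1 hr RT; luminescence. DMSO = 0%, 10 uM staurosporine = 100%. Hill-equation AC50.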

[16] = Cellular Toxicity (caspase-3) MRC-5 (AID 659)
Procedure, shortened: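 MRC-5 fibroblasts, 1500/well; 16 h cpd, 37 °C; Caspase-Glo 3/7, 1 h RT; lumi read. Norm: DMSO = 0%, 10 uM staurosporine = 100%. Hill-fit AC50 from qHTS conc-response.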

[17] = Cellular Toxicity (caspase-3) Mesangial (AID 660);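 note: combined caspase 3 and 7 activity read by Caspase-Glo luminescence; cells exposed to compound for 16 h before the caspase read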
Procedure, shortened: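 Seed cells derived from normal human renal glomeruli, incubate 5 h, add compounds across concentrations and incubate 16 h at 37 °C. Caspase 3/7 activation is then quantified by luciferase light, with AC50 derived by Hill modeling.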

[18] = Cellular Toxicity (caspase-3) SK-N-SH (AID 661)
Procedure, shortened: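 Cells were seeded and incubated 5 hr at 37 °C, dosed with compound over a concentration range for 16 hr, then given Caspase-Glo 3/7 reagent for 1 hr at room temperature before luminescence reading.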

[19] = Cellular Toxicity (caspase-3) H-4-II-E (AID 663);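 note: cells exposed to compound for 16 hr before readout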
Procedure, shortened: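 H-4-II-E rat hepatoma, 1500 cells/well, 5 hr settle at 37 °C; compound 16 hr, 37 °C, complete medium; Caspase-Glo 3/7, 20 min RT; luminescence. DMSO = 0%, 100 uM tamoxifen = 100%; Hill-equation AC50.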

[20] = Cellular Toxicity (caspase-3) Hek293 (AID 664);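 note: cells exposed to compound for 16 h at 37 °C before readout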
Procedure, shortened: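 qHTS, HEK293 (human embryonic kidney), 16 h cpd exposure in complete medium. Caspase-3/7 activation = luminescence increase; normalized to DMSO/100 uM tamoxifen; Hill-fit AC50.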

[21] = Cellular Toxicity (caspase-3) N2a (AID 665); details: N2a cells, luminescence, normalized: DMSO 0%, 10 µM staurosporine 100%; at 92.2 µM (top of the series);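 note: compound exposure lasted 16 h at 37 °C before readout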
Procedure, shortened: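 Caspase-3/7 activation, measured as increased luminescence from aminoluciferin release, is quantified in mouse N2a cells exposed to compounds for 16 h. Values are normalized to DMSO and 10 uM staurosporine, with AC50 derived by Hill modelling.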

[22] = Cellular Toxicity (caspase-3) NIH 3T3 (AID 666);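 note: 0% = DMSO basal and 100% = 100 µM tamoxifen stimulation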
Procedure, shortened: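 Cells were plated at 1000 per well and incubated 5 hr at 37°C, then compound was added for 16 hr. Caspase-Glo 3/7 reagent followed for 20 min at room temperature before luminescence was read.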

[23] = Cellular Toxicity (caspase-3) Renal Proximal Tubule (AID 667); details: renal proximal tubule cells; at 91.7 µM (top of the series), primary cells freshly taken from rat, solvent-only wells 0%, staurosporine 100% unless noted;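 note: cells exposed to compound for 16 hours at 37 °C before detection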
Procedure, shortened: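 Caspase-Glo 3/7 read-out, rat primary kidney proximal tubule cells. Compound exposure 16 h, 37 °C; detection after 1 h at RT. Activity scaled to DMSO and 10 uM staurosporine.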

CCCOC(=O)c1ccccc1C(=O)OCCC
inactive: Potency [1] > 92 µM | Potency [2] > 92 µM | Potency [3] > 92 µM | Potency [4] > 92 µM | Potency [5] > 92 µM | activity change, negative = cytotoxicity [6] -15% | Potency [7] | Potency [8] | activity change, negative = cytotoxicity [9] -1.75% | outcome [10] | outcome [11] | caspase-3 activation [12] -1.2% | outcome [13] | outcome [14] | outcome [15] | outcome [16] | outcome [17] | outcome [18] | outcome [19] | outcome [20] | caspase-3 activation [21] 2.99% | outcome [22] | caspase-3 activation [23] 0.709%

— PubChem BioAssay (NCATS)
